High-throughput results (PubChem BioAssay)
The list is not random: actives were taken first. Their share in the collection is about 3%.
Tau fibril ThT: qHTS for Inhibitors of Tau Fibril Formation, Thioflavin T Binding. Microtubule-associated protein tau (Homo sapiens), P10636. recombinant tau K18 P301L, heparin-induced fibrillization, ThT fluorescence. Potency, µM (titrated, usually from 57.4 µM), inactives show top-dose activity, negative = inhibition, most hits filed as inhibitors. 270,000 compounds, 2.1% hits. AID 1460, 2008; note: potency is the fitted concentration of half-maximal effect; nearly all actives have a fitted effect of over 55% in size
Target sequence (P10636 561-689 P618L limits assumed): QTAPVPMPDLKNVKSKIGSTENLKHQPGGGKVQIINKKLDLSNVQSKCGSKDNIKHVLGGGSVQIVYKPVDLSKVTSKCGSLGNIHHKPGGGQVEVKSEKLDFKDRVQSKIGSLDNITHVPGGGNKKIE
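Aggregation was driven by heparin (20 uM final) acting on recombinant tau […] bearing P301L in 100 mM sodium acetate pH 7; fibrils were detected with Thioflavin T.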
Coupling enz: qHTS Assay for Inhibitors of Fructose-1,6-bisphosphate Aldolase from Giardia Lamblia: Coupling assay counterscreen | AID 2472, 2010 | coupling enzyme system counterscreen, AmpLite Red fluorescence | activity change, negative = inhibition, % at 58.2 µM, hits read low | 290,000 compounds, 0.67% hits; in the data active = activity change below about -30%
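Coupling enzymes only (glyceraldehyde-3-phosphate) + compound, at 57.5 uM final, 10 min RT; add substrate/coupling/AmpLite Red mix, 20 min RT; fluorescence ex 525/em 598 nm. Actives flag coupling-system interference.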
KDM4E inh: qHTS Assay for Inhibitors of Human Jumonji Domain Containing 2E (JMJD2E); JMJD2E catalytic domain, FDH-coupled NADH fluorescence (FDH is formaldehyde dehydrogenase); 230,000 compounds, 1.6% hits; Lysine-specific demethylase 4E (Homo sapiens), B2RXH2; Potency, µM (highest dose often 57.1 µM), for the others: top-dose activity change, negative = inhibition, actives largely listed as inhibitors; active = well fitted inhibition curve with a large enough effect, not every such curve was filed as active; inconclusive = small, poorly fitted or top-dose-only effect, or another doubt; inactive = no such curve, though single readings can be large or run the other way;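 note: potency is the fitted concentration of half-maximal effect; 0% = wells with enzyme and -100% = buffer wells without enzyme; nearly all actives have a fitted effect of over 50% in size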
Target sequence (B2RXH2 1-337 limits assumed): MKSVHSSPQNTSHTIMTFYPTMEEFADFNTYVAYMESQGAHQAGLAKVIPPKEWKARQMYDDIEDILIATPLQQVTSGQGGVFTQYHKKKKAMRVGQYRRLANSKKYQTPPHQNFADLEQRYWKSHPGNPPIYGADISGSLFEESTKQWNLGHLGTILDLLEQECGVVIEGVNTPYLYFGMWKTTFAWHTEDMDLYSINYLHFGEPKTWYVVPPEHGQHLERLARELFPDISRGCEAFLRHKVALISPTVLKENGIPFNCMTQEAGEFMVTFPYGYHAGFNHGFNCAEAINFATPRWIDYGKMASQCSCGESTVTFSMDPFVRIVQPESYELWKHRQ
Tau FP inhib: qHTS for Inhibitors of Tau Fibril Formation, Fluorescence Polarization; AID 1468, 2008; Microtubule-associated protein tau (Homo sapiens), P10636; Potency, µM (highest dose often 57.7 µM), for the others: at the top dose activity, negative = inhibition, hits mostly inhibitors; 280,000 compounds, 0.39% hits; K18 P301L tau heparin fibrillization, Alexa594 FP, 6 h; note: potency is the fitted concentration of half-maximal effect; nearly all actives have a fitted effect of over 55% in size
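Quantitative HTS format: compounds meet 15 uM recombinant K18 P301L tau and Alexa 594-tau tracer in 100 mM sodium acetate pH 7; 20 uM heparin triggers fibrillization at 37 C over 6 hr; FP gives the signal.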
Tau fluor counter: Counterscreen qHTS for Inhibitors of Tau Fibril Formation, Fluorescence Polarization; Potency, µM (highest dose often 57.7 µM), without a hit: at the highest dose activity change, negative = decrease; tau K18 P301L Alexa594 fluorescence, heparin fibrillization; 280,000 compounds, 0.93% hits; AID 1463, 2008; note: potency is the fitted concentration of half-maximal effect; nearly all actives have a fitted effect of over 55% in size
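Human tau K18 P301L (15 uM unlabeled, 0.24 uM Alexa 594-labeled) in 100 mM sodium acetate pH 7 with 20 uM heparin, 6 hr at 37 C. ThT 30 uM added, 1 hr ambient; Alexa 594 FP and total fluorescence read at 555/632 nm.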
The depositor's hits bear a star; ! = not confirmed by another sample; [ ] = another dose, or the depositor's remark. Unless noted, calls come from the whole dose curve; as a rule, active = well fitted curve in the direction sought with a large enough effect; inconclusive = small, poorly fitted or top-dose-only effect, or another doubt; inactive = no such curve, though single readings can be large; an effect the other way counts as inactive or inconclusive. Unless noted, % is set by controls: 0 for no effect and ±100 for the full control effect.

COc1cc2nc3c(c([Si](C)(C)C(C)(C)C)c2cc1OC)Cn1c-3cccc1=O was read as Tau fibril ThT inconclusive, Coupling enz -42*, KDM4E inh -4%, Tau FP inhib 2% and Tau fluor counter -17%.
Screening CCOc1ccccc1-c1c2cc(O)c(=O)cc-2oc2cc(O)c(O)cc12 returned Tau fibril ThT inconclusive, Coupling enz -62*, KDM4E inh -9%, Tau FP inhib 14µM* and Tau fluor counter 17%.
COc1ccc(NC2=C(NC(C)=O)C(=O)c3ccccc3C2=O)cc1 was read as Coupling enz -25.
Screening COc1ccccc1NC(=O)c1nn(C)cc1Br returned Tau fibril ThT -11%, Coupling enz -3, KDM4E inh -1%, Tau FP inhib -7% and Tau fluor counter -5%.
Screening Cc1oc(C)c2c(=O)ccc3c(c12)OC(N)=C(C#N)C3c1ccccc1Cl (stereo unspecified) returned Tau fibril ThT 20µM*, Coupling enz -27, KDM4E inh 18µM*, Tau FP inhib inconclusive and Tau fluor counter inconclusive.
Oc1ccc(CN2CCN(Cc3ccccc3)CC2)c2cccnc12 was read as Tau fibril ThT -6%, Coupling enz 7, KDM4E inh -3%, Tau FP inhib -2% and Tau fluor counter -8%.
For COc1ccc(-c2nc(-c3ccccc3)c(-c3ccc(F)cc3)[nH]2)c(OC)c1C the results were Tau fibril ThT inconclusive, Tau FP inhib 0% and Tau fluor counter inconclusive.
For CCN(CC)CCNC(=O)c1sc2nc(C)cc(C)c2c1-n1cccc1 the results were Tau fibril ThT 5%, Tau FP inhib 12% and Tau fluor counter 11%.
CC(C)(C)[C@@H](O)C(Cc1ccc(Cl)cc1)n1cncn1 (stereo partly specified) was read as Coupling enz -1.
Screening CC1(OC(=O)CCc2ccccc2)C(=O)C=C2C=C(c3ccc(C#N)cc3)N(CCN3CCOCC3)C=C2C1=O (stereo unspecified) returned Tau fibril ThT inconclusive, Coupling enz -31*!, KDM4E inh 13µM*, Tau FP inhib inconclusive and Tau fluor counter 1%[11.6 µM].
`COC(CNC(=O)c1ccc2c3c(onc13)-c1ccccc1C2=O)OC` gave Tau fibril ThT 16µM*, Coupling enz -24, KDM4E inh -22%, Tau FP inhib inconclusive and Tau fluor counter 16µM*[quencher].
Screening CC(C)C/C=C1\CCc2c([nH]c3ccccc23)C1=O returned Tau fibril ThT inconclusive, Coupling enz -5, KDM4E inh -8%, Tau FP inhib -2% and Tau fluor counter -9%.
For COc1ccccc1-n1c(C)c2c(OC)cccc(=O)c2c1C the results were Tau fibril ThT inconclusive, Coupling enz 0, KDM4E inh inconclusive, Tau FP inhib -4% and Tau fluor counter -9%.
CCCOc1ccc(CNC(=O)Cn2cc3c(n2)-c2c(oc(C(=O)N4CCOCC4)c2C)CC3)cc1 was read as Tau fibril ThT -14%, Tau FP inhib 3% and Tau fluor counter -14%.
Screening CCOC(=O)c1c(NC(=O)C2CC2)sc(C)c1CC returned Tau fibril ThT 28µM*, Coupling enz -4, KDM4E inh 0%, Tau FP inhib inconclusive and Tau fluor counter -22%.
`CC1CCc2nc3ncn(Cc4cccc(F)c4)c(=O)c3cc2C1` (stereo unspecified) gave Tau fibril ThT -5%, Tau FP inhib 1% and Tau fluor counter -5%.
c1csc(C2Nc3cccc4cccc(c34)N2)c1 was read as Tau fibril ThT 11µM*, Coupling enz -20, KDM4E inh inconclusive, Tau FP inhib inconclusive and Tau fluor counter 16µM*[quencher].
